# In PubChem BioAssay (NCI):
# About 79,000 compounds went through this panel and 15% of them were active in at least one assay; those are over-represented in the sample as a whole. Calls of active or inactive are those of the source. Cut-off read from the data, not from the text of the source: active = growth inhibition above about 70%; inactive = the rest.
# Experiment: NCI Yeast Anticancer Drug Screen. Data for the mlh1 rad18 strain (AID 175)
# Details: S. cerevisiae mlh1 rad18 strain growth inhibition; at 50.0 µM; hits give high values
# Outline: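 Compound-treated yeast growth, normalised to vehicle controls. Strain bears defined DNA repair mutations.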
row,Structure (SMILES),growth inhibition
1,CCOC(=O)Cc1nc2ncncc2[nH]c1=O,-7.85% (inactive)
2,C/C=C/c1ccc(OCC)c(OC)c1,16.3% (inactive)
3,O=C(c1ccco1)N(C(=S)N1CCN(c2ccccc2)CC1)c1ccccc1,-35.2% (inactive)
4,CC(=O)Nc1c(C)ccc([N+](=O)[O-])c1C,13.5% (inactive)
5,CC(C)CCCC(C)C1CCC2C3C(O)CC4CCCCC4(C)C3CCC12C (configuration not stated),97.9% (active)
6,CC(C)CC(=O)c1ccc2ccccc2c1O,5.95% (inactive)
7,O=C(Cc1nc2sc3c(c2c(=O)[nH]1)CCCC3)Nc1ccccc1,-17.6% (inactive)
8,C[C@@H]1C(=O)CC2(O)[C@@]13C[C@@H](OC(=O)[C@@H]3O)[C@@H](C)[C@@]21COC1=O (some centres not stated),-47.1% (inactive)
9,O=c1ccn(C2OC(CF)C(O)C2O)c(=O)[nH]1 (configuration not stated),-9.9% (inactive)
10,N=C(N)n1ncc(Cl)c(Cl)c1=O,41.5% (inactive)
11,CC(=O)ON(C(=O)c1ccccc1)c1ccccc1,12.1% (inactive)
12,C#CC(C)(O)c1ccccc1 (configuration not stated),-11.6% (inactive)
13,CC1(C)[C@H](C(=O)O)N2C(=O)[C@@H](NC(=O)C(c3ccccc3)c3ccccc3)[C@H]2S1=O (some centres not stated),4.85% (inactive)
14,COc1cc([N+](=O)[O-])c2ncccc2c1OC,68.2% (inactive)
15,CC(=N\N)/C(C)=N/N=C(C)/C(C)=N/N=C(C)/C(C)=N/N=C(C)/C(C)=N/N,-14.4% (inactive)
16,COc1ccc(-c2c3ccccc3c(-c3ccc(OCCCCCBr)cc3)c3ccccc23)cc1,1.4% (inactive)
17,CCC(c1ccc(C(C)=O)c(O)c1)C(CC)c1ccc(C(C)=O)c(O)c1 (configuration not stated),30.4% (inactive)
18,CCC(CO)(CO)CBr,9.55% (inactive)
19,O=C(O)CCNCCCCNCCC(=O)O,-22.3% (inactive)
20,COc1cc(C(=O)O)cc(OC(C)=O)c1OC,20.7% (inactive)
21,CC(=O)CC(C)=NCCN=C(C)CC(C)=O.[Cu],82% (active)
22,COCCOCOCCCC#C[Si](C)(C)C,-19.4% (inactive)
